Experimental data as given in PubChem BioAssay (Tox21).
Where “and” joins values, the source holds several entries; their conditions need not be identical. Equal values may be shown once. Inconclusive results are not listed. Where a structure was tested more than once in an assay, its records may differ in their call. Calls of active or inactive are those of the source. Unless noted, calls follow the shape of the dose curve; as a rule, active = well fitted curve in the direction sought with a large enough effect in the repeat runs; inconclusive = weak or mixed curves; inactive = no such curve, though single readings can be large; an effect the other way counts as inactive or inconclusive.

Tests used:
[1] = A CellTox Green Cytotoxicity Assay to monitor cytotoxicity in HEK293 cells - 32 hour (AID 1224881); also: nearly all actives have a fitted effect of over 40% in size
Outline: (§1)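 Seeding of HEK293 cells together with cytotoxicity dye preceded a 5 h incubation at 37 C/5% CO2. Test compounds in DMSO were then added and fluorescence monitored across 40 h.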

[2] = A CellTox Green Cytotoxicity Assay to monitor cytotoxicity in HepG2 cells - 0 hour (AID 1224882); also: nearly all actives have a fitted effect of over 35% in size
Outline: (§2)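 Nonlytic assay: viable cells exclude the dye, so fluorescence scales with cell death. HepG2 at 600 cells/well, compounds added after 5 h, signal read across 40 h.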

[3] = A CellTox Green Cytotoxicity Assay to monitor cytotoxicity in HEK293 cells - 8 hour (AID 1224884); also: nearly all actives have a fitted effect of over 35% in size
Outline: as §1

[4] = qHTS RealTime-Glo MT Cell Viability Assay in HepG2 cells - 16 hour (AID 1224885); also: nearly all actives have a fitted effect of over 50% in size
Outline: (§3)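 HepG2 cells (600/well) were dispensed with RealTime-Glo reagents, incubated 5 h at 37 °C, then treated with compounds in DMSO for up to 40 h. Nonlytic NanoLuc luminescence reflecting viable cells was read at each stated time point.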

[5] = qHTS RealTime-Glo MT Cell Viability Assay in HEK293 cells - 24 hour (AID 1224886); also: nearly all actives have a fitted effect of over 50% in size; also: potency is read from the fitted curve at half-maximal effect
Outline: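 HEK293 cells seeded with NanoLuc/prosubstrate reagent, rested 5 h at 37 C, then dosed and kept at 37 C up to 40 h. Nonlytic real-time luminescence from viable cells read at 0, 8, 16, 24, 32 and 40 h.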

[6] = qHTS RealTime-Glo MT Cell Viability Assay in HEK293 cells - 8 hour (AID 1224887); also: nearly all actives have a fitted effect of over 50% in size; also: potency is read from the fitted curve at half-maximal effect
Outline: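 Tox21 screen in HEK293 using RealTime-Glo MT chemistry, with cells and reagent co-dispensed. Luminescence proportional to viable cell number was captured at intervals during 40 h compound exposure at 37 C.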

[7] = qHTS RealTime-Glo MT Cell Viability Assay in HepG2 cells - 0 hour (AID 1224889); also: nearly all actives have a fitted effect of over 50% in size
Outline: as §3

[8] = A CellTox Green Cytotoxicity Assay to monitor cytotoxicity in HepG2 cells - 8 hour (AID 1224890); also: nearly all actives have a fitted effect of over 45% in size
Outline: as §2

[9] = qHTS assay to identify small molecule antagonists of the estrogen receptor alpha (ER-alpha) signaling pathway using the BG1 cell line in the presence of 0.1 nM 17-beta-estradiol - cell viability counter screen (AID 1259241); also: nearly all actives have a fitted effect of over 40% in size; also: potency is read from the fitted curve at half-maximal effect
Outline: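 Cytotoxicity counter-screen: live-cell protease activity measured by fluorescence (30 min reagent step) in the same wells. Cells were VM7Luc4E2 with endogenous ER-alpha and ERE-driven luciferase, treated 22 hr at 37C alongside 0.1 nM 17beta-estradiol final.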

[10] = qHTS assay to identify small molecule antagonists of the androgen receptor (AR) signaling pathway using the MDA cell line in the presence of 0.5 nM R1881 - cell viability counter screen (AID 1259242); also: nearly all actives have a fitted effect of over 45% in size; also: potency is read from the fitted curve at half-maximal effect
Outline: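 R1881 at 0.5 nM final stimulated MDA-kb2 cells during 16 hr compound treatment at 37C. Cytotoxicity read: CellTiter-Fluor fluorescence after 30 min.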

[11] = qHTS assay to identify small molecule HDAC inhibitors (AID 1259364);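 also: wild-type HCT-116 cells with endogenous class I/II HDAC activity; top concentration of the series differs between compounds; nearly all actives have a fitted effect of over 45% in size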
Outline: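 Relative class I and II HDAC activity is taken from the luminogenic signal in HCT-116 cells, with compound exposure 2 hr and reagent development 30 min at room temperature.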

[12] = qHTS assay to identify small molecule HDAC inhibitors - cell viability counter screen (AID 1259365)
Outline: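 CellTiter-Glo luminescence (30 min, room temperature) reported viability after a 2 h compound exposure at 37 C. Cells: wild-type HCT-116, 1,500 per well, seeded the night before.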

[13] = qHTS assay to identify small molecule agonists of the sonic hedgehog signaling (Shh) pathway - cell viability counter screen (AID 1259366); also: nearly all actives have a fitted effect of over 50% in size; also: potency is read from the fitted curve at half-maximal effect
Outline: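 Cytotoxicity counter screen: CellTiter-Fluor reagent added after 23 h compound exposure, then 1 h at 37C and fluorescence read. Cells were 3T3 Gli1-Luc, seeded 2,000 per well and dosed 4 h post-plating.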

[14] = qHTS assay to identify small molecule antagonists of the sonic hedgehog signaling (Shh) pathway - cell viability counter screen (AID 1259367); also: nearly all actives have a fitted effect of over 55% in size; also: potency is read from the fitted curve at half-maximal effect
Outline: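 After a 4 hr settling period, 3T3 Gli1-Luc cells were treated with DMSO-dissolved chemicals and conditioned medium, kept 24 hr at 37C in 5% CO2, and assayed for viability by CellTiter-Fluor fluorescence following 1 hr reagent incubation.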

[15] = qHTS assay to identify small molecule agonists of the sonic hedgehog signaling (Shh) pathway (AID 1259368; calls by dose curve;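 also: NIH/3T3-derived 3T3Gli1-Luc cells carrying a stable Gli1-driven firefly luciferase reporter; series mostly up to about 92 µM; nearly all actives have a fitted effect of over 15% in size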)
Outline: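 Mouse fibroblast (NIH/3T3) reporter cells with stably integrated Gli1-Luc were treated 24 hr with compound; firefly luciferase luminescence served as the read-out.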

[16] = A CellTox Green Cytotoxicity Assay to monitor cytotoxicity in HEK293 cells - 16 hour (AID 1224888); also: nearly all actives have a fitted effect of over 35% in size
Outline: as §1

[17] = qHTS assay to identify small molecule phospholipidosis (PLD) inducers (AID 1259344; active = well fitted curve in the direction sought with a large enough effect; an effect the other way counts as inactive or inconclusive)
Outline: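 HepG2 cells grown on collagen I take up LipidTOX Red while exposed to compound for 24 h; after fixation they are imaged at 20x and pit metrics are extracted.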

[18] = biological target: Androgen receptor (Homo sapiens) (UniProt P10275); test: qHTS assay to identify small molecule antagonists of the androgen receptor (AR) signaling pathway using the MDA cell line in the presence of 0.5 nM R1881 (AID 1259243); also: nearly all actives have a fitted effect of over 50% in size
Outline: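 We exposed MDA-kb2 cells to compounds under 0.5 nM R1881 stimulation for 16 hr at 37C and quantified MMTV-driven luciferase by luminescence.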

[19] = biological target: Estrogen receptor (Homo sapiens) (UniProt P03372); test: qHTS assay to identify small molecule antagonists of the estrogen receptor alpha (ER-alpha) signaling pathway using the BG1 cell line in the presence of 0.1 nM 17-beta-estradiol (AID 1259244); also: nearly all actives have a fitted effect of over 50% in size
Outline: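 VM7Luc4E2; 4xERE-luciferase; 0.1 nM E2 final; 22 h co-incubation, 37C; ONE-Glo luminescence after 30 min at room temperature.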

[20] = A CellTox Green Cytotoxicity Assay to monitor cytotoxicity in HepG2 cells - 32 hour (AID 1224883); also: nearly all actives have a fitted effect of over 50% in size
Outline: as §2

Measured: Potency

Chain of Estrogen receptor (Homo sapiens) (P03372 whole entry, looked up): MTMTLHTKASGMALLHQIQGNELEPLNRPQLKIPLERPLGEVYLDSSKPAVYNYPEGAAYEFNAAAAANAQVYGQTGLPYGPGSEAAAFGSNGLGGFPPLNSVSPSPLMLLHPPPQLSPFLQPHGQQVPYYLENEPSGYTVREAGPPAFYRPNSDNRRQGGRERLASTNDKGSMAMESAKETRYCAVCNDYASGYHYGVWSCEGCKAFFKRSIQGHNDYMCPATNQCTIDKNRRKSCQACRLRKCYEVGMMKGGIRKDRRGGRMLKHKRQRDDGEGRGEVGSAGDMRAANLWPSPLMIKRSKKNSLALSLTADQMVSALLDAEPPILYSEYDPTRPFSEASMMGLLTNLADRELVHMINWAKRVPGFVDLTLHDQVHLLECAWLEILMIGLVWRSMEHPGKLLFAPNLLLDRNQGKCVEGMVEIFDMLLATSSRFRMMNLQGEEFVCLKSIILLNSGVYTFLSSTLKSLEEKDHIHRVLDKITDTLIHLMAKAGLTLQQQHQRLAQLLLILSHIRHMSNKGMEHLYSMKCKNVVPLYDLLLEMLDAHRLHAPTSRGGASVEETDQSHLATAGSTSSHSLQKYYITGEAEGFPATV
Chain of Androgen receptor (Homo sapiens) (P10275 whole entry, looked up): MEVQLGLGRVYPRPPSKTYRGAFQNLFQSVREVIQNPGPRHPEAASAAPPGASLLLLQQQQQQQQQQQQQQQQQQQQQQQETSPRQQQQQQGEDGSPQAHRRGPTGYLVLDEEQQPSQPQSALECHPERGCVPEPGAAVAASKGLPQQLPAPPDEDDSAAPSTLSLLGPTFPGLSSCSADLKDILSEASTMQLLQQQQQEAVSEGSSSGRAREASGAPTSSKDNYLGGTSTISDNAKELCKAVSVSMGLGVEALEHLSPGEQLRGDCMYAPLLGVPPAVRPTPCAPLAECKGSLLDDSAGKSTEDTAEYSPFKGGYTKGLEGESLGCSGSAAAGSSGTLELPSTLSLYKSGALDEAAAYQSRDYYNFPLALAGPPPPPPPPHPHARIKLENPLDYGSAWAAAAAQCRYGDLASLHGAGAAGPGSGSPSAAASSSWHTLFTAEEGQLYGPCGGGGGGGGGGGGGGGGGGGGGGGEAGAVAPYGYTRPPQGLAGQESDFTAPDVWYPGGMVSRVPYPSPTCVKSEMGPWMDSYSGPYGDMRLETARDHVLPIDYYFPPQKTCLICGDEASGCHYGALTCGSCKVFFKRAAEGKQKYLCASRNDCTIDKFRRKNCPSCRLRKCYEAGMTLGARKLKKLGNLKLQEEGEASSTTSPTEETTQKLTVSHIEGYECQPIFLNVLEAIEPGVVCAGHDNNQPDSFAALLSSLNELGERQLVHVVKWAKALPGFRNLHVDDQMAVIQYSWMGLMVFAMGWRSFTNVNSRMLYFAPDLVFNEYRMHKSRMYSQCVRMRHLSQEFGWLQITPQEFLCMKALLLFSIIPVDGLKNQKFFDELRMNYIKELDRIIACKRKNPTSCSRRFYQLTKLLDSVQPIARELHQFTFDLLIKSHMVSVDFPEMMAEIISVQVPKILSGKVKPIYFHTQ

C=CC(=O)OCCC(=O)O
not listed: [16] | [17] | [18] | [19] | [20]
inactive: all other assays above

CCc1ccccc1CC
not listed: [17] | [18] | [19] | [20]
inactive: all other assays above

CC(C)CCCCCCCOC(=O)CCCCC(=O)OCCCCCCCC(C)C
not listed: [11] | [16] | [17] | [18] | [19] | [20]
inactive: all other assays above

CC(=O)OC1CC(C)OC(C)O1 (stereo unspecified)
not listed: [16] | [17] | [18] | [19] | [20]
inactive: all other assays above

N#Cc1ccccc1
not listed: [17] | [18] | [19] | [20]
inactive: all other assays above

OC1C(O)C(O)C(O)C(O)C1O (stereo unspecified)
not listed: [4] | [14] | [16] | [18] | [19] | [20]
inactive: all other assays above

CC(CCO)CC(C)(C)C (stereo unspecified)
not listed: [4] | [8] | [11] | [14] | [16] | [17] | [20]
inactive: all other assays above

Cc1ccc(S(=O)(=O)N=C=O)cc1
16.9 µM (active) and inactive: [13]
not listed: [4] | [14] | [17] | [18] | [20]
inactive: all other assays above

O=C(O)c1ccc(S(=O)(=O)N(Cl)Cl)cc1
49.3 µM (active) and inactive: [5] | [6]
not listed: [4] | [18] | [19] | [20]
inactive: all other assays above

CC(C)(C)c1cc(Cc2cc(C(C)(C)C)c(O)c(C(C)(C)C)c2)cc(C(C)(C)C)c1O
not listed: [11] | [14] | [16] | [17] | [18] | [20]
inactive: all other assays above

c1ccc2c(c1)Cc1ccccc1-2
not listed: [1] | [8] | [11] | [14] | [17] | [18] | [19]
inactive: all other assays above

CC1(C)CC(N)CC(C)(CN)C1 (stereo unspecified)
not listed: [8] | [16] | [17] | [18] | [20]
inactive: all other assays above

O=C(O)CCCCCCCCC(=O)O
not listed: [4] | [14] | [16] | [17] | [18] | [19] | [20]
inactive: all other assays above

COc1ccc(OC)cc1
not listed: [11] | [16] | [17] | [18] | [19] | [20]
inactive: all other assays above

O=[N+]([O-])c1ccc2nc[nH]c2c1
not listed: [4] | [14] | [17] | [18] | [20]
inactive: all other assays above

CC(=O)c1ccc(O)cc1
not listed: [11] | [14] | [17] | [18] | [20]
inactive: all other assays above

Brc1ccc(Br)c(Br)c1
not listed: [1] | [14] | [17] | [18] | [19]
inactive: all other assays above

O=S(=O)(O)c1ccc(N=Nc2c(O)ccc3cc(S(=O)(=O)O)ccc23)cc1
active: [9] 30.8 µM and 27.3 µM | [10] 54.7 µM and 27.3 µM | [13] 30.8 µM and 30.6 µM | [14] 27.4 µM and 27.3 µM
not listed: [4] | [6] | [17] | [18] | [20]
inactive: all other assays above

COCCCN
not listed: [4] | [17] | [18] | [19] | [20]
inactive: all other assays above

C=C(C)[C@H]1CC=C(C)C(=O)C1
not listed: [8] | [11] | [14] | [16] | [17] | [18] | [19] | [20]
inactive: all other assays above

C=CC[N+](C)(C)CC=C
not listed: [8] | [17] | [18] | [19] | [20]
inactive: all other assays above

CCCCCCCCCCN
not listed: [16] | [17] | [18] | [19] | [20]
inactive: all other assays above

CCOC(=O)n1ccn(C)c1=S
not listed: [11] | [18] | [19] | [20]
inactive: all other assays above

CC(=O)CCC=C(C)C
not listed: [4] | [16] | [17] | [18] | [20]
inactive: all other assays above
